We go through 14 compounds from PubChem BioAssay.

The structures appear in SMILES notation. Calls of active or inactive are those of the source.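 Rule for the calls, unless noted: active = NADPH fluorescence slope more negative than the mean of all samples by about 3 SD, 99.7% confidence; inactive = the rest.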

Assay [1] in a line: inhibitors of TNFa-induced NFkB p65 translocation, primary screen, imaging, HUVEC, MLSMR starter and 10KST1 sets (AID 438;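 active = inhibition above 20% together with a positive visual image hit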;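 note: compound added about 3h40 before a 20 min TNFalpha stimulation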;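 for inhibition: signal is the nuclear over cytoplasmic p65 intensity ratio per well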). As to conditions: HUVEC TNFa-induced p65 nuclear translocation; cell count: measured here: nuclei count (cytotoxicity indicator), at 2.08 µM; inhibition: at 2 µM, stronger effect = higher value, 0% TNFa-plus-vehicle, 100% no-TNFa wells.
Assay [2] in a line: reduction of polyQ htt aggregates in cells – imaging, exon1htt(103Q)mCFP cells, high-content imaging, primary screen (AID 483;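 active = visual image review flags a hit and inhibition of aggregation exceeds 20%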;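 note: compound exposure lasted 3 days before fixation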;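 for nuclei count: percent of the per-plate median nuclei count of sample wells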). As to conditions: exon1htt(103Q)mCFP cell line, aggregate imaging, at 2 µM; inhibition of aggregation: stronger effect = higher value; nuclei count: measured here: cell count, toxicity.
The nature of assay [3]: endothelial E-selectin expression blockers – imaging, HUVEC, immunofluorescence, MLSMR starter and 10KST1 sets, primary screen (AID 487;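 active = visually confirmed hit in the image check and inhibition above 20%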;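 for inhibition: signal is fraction of cell area covered by stained E-selectin grains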;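 for nuclei count: 100% = median nuclei count of all wells on the same plate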). The note with it: HUVEC TNFalpha-induced E-selectin immunofluorescence imaging, at 2 µM; inhibition: stronger effect = higher value; nuclei count: measured here: cell number, toxicity.
Assay [4] addresses Voltage-gated potassium channel subunit beta-2 (Rattus norvegicus) (UniProt P62483). As to the kind of experiment: inhibitors of rat Kvbeta2 reductase activity – biochemical, NADPH fluorescence, primary screen (AID 622;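 active = fluorescence slope higher than the sample average by over 3 SD, cut at about -0.22 in these data, passing the limit was not always enough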;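 note: slope of raw intensity against log time taken from 70 to 1610 s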). As to conditions: recombinant KvBeta, 4-cyanobenzaldehyde reduction, at 10 µM, stronger effect = higher value.
Assay [5] shares this target. The assay is described as follows: enhancers of rat Kvbeta2 NADPH turnover – biochemical, NADPH fluorescence, primary screen (AID 623).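 Note: fluorescence intensity change per second fitted from 20 to 320 s.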 As to conditions: Recombinant KvBeta, NADPH fluorescence decrease slope, 10 min; at 10 µM; stronger effect = lower value.
For assay [6], the target named is Alpha-2C adrenergic receptor (Homo sapiens) (UniProt P18825). The assay is described as follows: compounds altering alpha2C-coupled GIRK flux – cell-based, HEK293 alpha2C/GIRK1/2, thallium flux, primary screen (AID 624;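 active = fluorescence slope after compound addition differing from the mean of all screened samples at 99.7% confidence, in either direction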;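 note: slope of fluorescence ratio to pre-addition baseline per second over 15 to 24 s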). As to conditions: thallium flux BTC fluorescence, at 10 µM, actives lie on both sides.
Chain of Alpha-2C adrenergic receptor (Homo sapiens) (P18825 whole entry, looked up): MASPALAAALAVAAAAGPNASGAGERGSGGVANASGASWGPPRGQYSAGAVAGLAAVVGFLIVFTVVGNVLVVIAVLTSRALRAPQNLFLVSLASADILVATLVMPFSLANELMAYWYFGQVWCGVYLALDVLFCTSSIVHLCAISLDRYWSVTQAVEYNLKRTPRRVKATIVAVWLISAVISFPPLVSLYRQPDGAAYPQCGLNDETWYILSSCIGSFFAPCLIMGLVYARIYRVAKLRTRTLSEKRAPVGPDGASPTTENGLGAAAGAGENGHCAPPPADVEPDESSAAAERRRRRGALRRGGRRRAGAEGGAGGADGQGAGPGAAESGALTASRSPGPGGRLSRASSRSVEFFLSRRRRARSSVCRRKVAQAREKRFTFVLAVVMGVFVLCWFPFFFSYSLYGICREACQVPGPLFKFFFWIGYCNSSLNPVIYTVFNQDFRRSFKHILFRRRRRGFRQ
Assay [7] is described as follows: blockers of RIG-like receptor reporter activation – cell-based, Sendai virus stimulus, luciferase, 10K MLSCN set, TLR/RLR signaling modifier project, primary screen (AID 602276;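 active = inhibition at or above 50% at 10 µM; inactive = inhibition below 50%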;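 note: firefly luciferase from ISG56 promoter only with Renilla not read in this screen; 0% = Sendai virus plus DMSO and 100% = medium plus DMSO without virus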). As to conditions: HEK293 RL24 IRF3 luciferase reporter, at 10 µM, stronger effect = higher value.
Assay [8] can be described thus: TLR3 IRF3 reporter activation blockers – cell-based, poly I:C stimulus, luciferase, 10K MLSCN set, primary screen (AID 602277;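 active = inhibition of the reporter signal at or above 50%; inactive = inhibition below 50%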). The note with it: HEK293-TLR3 RL24 IRF3 luciferase reporter, at 10 µM, stronger effect = higher value.

Chain of Voltage-gated potassium channel subunit beta-2 (Rattus norvegicus) (P62483 whole entry, looked up): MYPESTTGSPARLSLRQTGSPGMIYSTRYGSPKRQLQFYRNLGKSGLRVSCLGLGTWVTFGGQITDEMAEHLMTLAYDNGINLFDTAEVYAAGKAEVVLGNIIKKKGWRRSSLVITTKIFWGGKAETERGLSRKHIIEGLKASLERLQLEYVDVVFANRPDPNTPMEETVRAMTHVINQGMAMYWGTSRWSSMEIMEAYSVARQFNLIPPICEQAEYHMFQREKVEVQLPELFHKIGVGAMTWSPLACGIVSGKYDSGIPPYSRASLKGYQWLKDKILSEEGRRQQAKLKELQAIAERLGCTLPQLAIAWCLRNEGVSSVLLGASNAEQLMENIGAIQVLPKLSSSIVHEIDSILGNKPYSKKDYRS

For the compound `CC(C)CN(C(=O)COC(=O)Cc1n[nH]c(=O)c2ccccc12)C1CCS(=O)(=O)C1` (centres undefined), the cell count in assay [1] is 399. In addition, the inhibition in assay [1] was 1.7% (inactive); in assay [3], -65.6% (inactive); in assay [7] it was 12% (inactive); in assay [8], 34.3% (inactive). Also, the inhibition of aggregation in assay [2] is 14.7% (inactive). Also, the nuclei count in assay [2] stood at 96.8%; in assay [3], 108%. Besides, the fluorescence slope in assay [4] is -0.586 (inactive). In addition, in assay [5], the NADPH fluorescence slope is -1.4e-05 (inactive). For the same compound, the slope in assay [6] is 0.00565 (inactive).
On to `O=C(c1cccc(C(=O)N2CCN(c3ccccc3)CC2)c1)N1CCN(c2ccccc2)CC1`, for which the cell count in assay [1] worked out at 667. Also, the inhibition was -2.6% (inactive) in assay [1], -86.1% (inactive) in assay [3], 4.89% (inactive) in assay [7] and -1.16% (inactive) in assay [8]. The inhibition of aggregation in assay [2] was 1.8% (inactive). Besides, the nuclei count in assay [2] amounted to 98.6%; in assay [3], 112%. In addition, the fluorescence slope in assay [4] was -0.456 (inactive). Also, in assay [5], the NADPH fluorescence slope is 3e-05 (inactive). The slope in assay [6] was 0.00517 (inactive).
In the case of `O=C(CN(CCc1ccccc1)C(=O)CN1C(=O)COc2ccccc21)NCc1ccco1`, in assay [1], the cell count is 571. Besides, the inhibition is -2.3% (inactive) in assay [1], -12.8% (inactive) in assay [3], 16.4% (inactive) in assay [7] and 23.2% (inactive) in assay [8]. Besides, the inhibition of aggregation in assay [2] is -4.1% (inactive). Moreover, the nuclei count in assay [2] came out at 55.5%; in assay [3] it was 97.6%. Further, the fluorescence slope in assay [4] is -0.468 (inactive). Moreover, the NADPH fluorescence slope in assay [5] is -3.2e-06 (inactive). Moreover, in assay [6], the slope was 0.00696 (inactive).
`CC(Oc1ccccc1)C(=O)NC1CC(C)(C)NC(C)(C)C1` (centres undefined): the cell count in assay [1] turned out to be 386. Besides, the inhibition in assay [1] was 0.2% (inactive); in assay [3], 13.8% (inactive); in assay [7], 17.4% (inactive); in assay [8], 26.2% (inactive). For the same compound, the inhibition of aggregation in assay [2] was 4.3% (inactive). The nuclei count in assay [2] was determined as 89.9%; in assay [3] it was 102%. The fluorescence slope in assay [4] was -0.261 (inactive). In addition, the NADPH fluorescence slope in assay [5] is -3.5e-05 (inactive). Also, the slope in assay [6] is 0.00587 (inactive).
For the compound `CCOC(=O)CNC(=O)CSc1ncnc2c1cnn2Cc1ccccc1`, the cell count in assay [1] worked out at 597. For the same compound, the inhibition in assay [1] is 12.6% (inactive); in assay [3], -157% (inactive); in assay [7], 2.57% (inactive); in assay [8], 24.8% (inactive). The inhibition of aggregation in assay [2] was -12.1% (inactive). For the same compound, the nuclei count in assay [2] came to 103%; in assay [3] it was 134%. Also, the fluorescence slope in assay [4] was -0.374 (inactive). Further, the NADPH fluorescence slope in assay [5] was -0.000157 (inactive). For the same compound, the slope in assay [6] is 0.0067 (inactive).
For `COc1ccc(C(=O)Nc2nncs2)c(OC)c1`, in assay [1], the cell count was determined as 746. The inhibition in assay [1] is 7.5% (inactive); in assay [3], -98.6% (inactive); in assay [7], -22.9% (inactive); in assay [8] it was -48.7% (inactive). Also, the inhibition of aggregation in assay [2] is -7.4% (inactive). In addition, the nuclei count in assay [2] worked out at 27%; in assay [3] it was 111%. In addition, the fluorescence slope in assay [4] was -0.631 (inactive). The NADPH fluorescence slope in assay [5] was 3.8e-06 (inactive). In addition, the slope in assay [6] is 0.00588 (inactive).
As for `Fc1cccc(Cl)c1Cn1nnc2c(NCc3ccccn3)ncnc21`, in assay [1], the cell count turned out to be 716. Besides, the inhibition in assay [1] is -10.5% (inactive); in assay [3], -26.6% (inactive); in assay [7], 6.08% (inactive); in assay [8] it was 9.56% (inactive). The inhibition of aggregation in assay [2] is 15.5% (inactive). In addition, the nuclei count is 120% in assay [2] and 108% in assay [3]. In assay [4], the fluorescence slope was -0.514 (inactive). The NADPH fluorescence slope in assay [5] is -6.7e-05 (inactive). In addition, the slope in assay [6] is 0.0046 (inactive).
For `Cc1nc2ccc(S(=O)(=O)NCC(=O)N3CCCCC3)cc2s1`, the cell count in assay [1] was determined as 277. Also, the inhibition is -3% (inactive) in assay [1], 27.3% (inactive) in assay [3], -10.6% (inactive) in assay [7] and -1.82% (inactive) in assay [8]. The inhibition of aggregation in assay [2] was 11.4% (inactive). Also, the nuclei count in assay [2] is 79.6%; in assay [3], 94.4%. The fluorescence slope in assay [4] was -0.488 (inactive). In addition, the NADPH fluorescence slope in assay [5] was -4.1e-05 (inactive). For the same compound, in assay [6], the slope is 0.00708 (inactive).
For the compound `O=C(Nc1ccc2c(c1)OCO2)OCc1ccccc1`, the cell count in assay [1] was determined as 449. Besides, the inhibition in assay [1] was 1.6% (inactive); in assay [3], 8.4% (inactive); in assay [7], -47.7% (inactive); in assay [8], -107% (inactive). Also, the inhibition of aggregation in assay [2] is -6% (inactive). The nuclei count in assay [2] and in assay [3] was 101% in each case. In assay [4], the fluorescence slope is -0.439 (inactive). Further, in assay [5], the NADPH fluorescence slope was -5.5e-05 (inactive). The slope in assay [6] was 0.0049 (inactive).
As for `CC(=O)NC(CCS(C)(=O)=O)C(=O)Nc1cccc(C)c1` (centres undefined), the cell count in assay [1] is 600. Also, the inhibition in assay [1] was 8.7% (inactive); in assay [3], 21.6% (inactive); in assay [7], -14.8% (inactive); in assay [8], -1.13% (inactive). The inhibition of aggregation in assay [2] is 2.5% (inactive). For the same compound, the nuclei count in assay [2] was found to be 110%; in assay [3] it was 95.7%. The fluorescence slope in assay [4] is -0.579 (inactive). Also, the NADPH fluorescence slope in assay [5] is 1.1e-05 (inactive). Moreover, the slope in assay [6] is 0.00598 (inactive).
In the case of `CC(=O)Nc1ccc(NS(=O)(=O)C(F)(F)F)cc1`, the cell count in assay [1] was found to be 417. Besides, the inhibition in assay [1] is 2% (inactive); in assay [3], -96% (inactive); in assay [7], 3.92% (inactive); in assay [8] it was 21.1% (inactive). The inhibition of aggregation in assay [2] was 8% (inactive). For the same compound, the nuclei count is 104% in assay [2] and 127% in assay [3]. Moreover, the fluorescence slope in assay [4] is -0.353 (inactive). In addition, in assay [5], the NADPH fluorescence slope is -0.000109 (inactive). Besides, the slope in assay [6] was 0.00651 (inactive).
Turning to `COCCCNC(=O)CCn1c(=O)c2ccccc2n(CC(=O)Nc2ccc(C)cc2C)c1=O`, the cell count in assay [1] was found to be 689. Further, the inhibition in assay [1] is -7.3% (inactive); in assay [3], -48.2% (inactive); in assay [7], 8.73% (inactive); in assay [8] it was 19% (inactive). Further, the inhibition of aggregation in assay [2] is -6.5% (inactive). Moreover, the nuclei count worked out at 102% in assay [2] and 111% in assay [3]. In assay [4], the fluorescence slope was -0.502 (inactive). The NADPH fluorescence slope in assay [5] was -1.8e-05 (inactive). Also, the slope in assay [6] is 0.00709 (inactive).
`COCc1[nH]nc2c1C(c1cc(OC)c(O)c(OC)c1)C(C#N)=C(N)O2` (centres undefined): in assay [1], the cell count turned out to be 397. Moreover, the inhibition was -1.6% (inactive) in assay [1], -26.1% (inactive) in assay [3], 17.4% (inactive) in assay [7] and 21.1% (inactive) in assay [8]. Besides, the inhibition of aggregation in assay [2] is -17% (inactive). In addition, the nuclei count in assay [2] amounted to 115%; in assay [3] it was 117%. Also, in assay [4], the fluorescence slope is -0.502 (inactive). Further, the NADPH fluorescence slope in assay [5] was -4.1e-05 (inactive). The slope in assay [6] was 0.0049 (inactive).
In the case of `O=C(O)c1ccc(COc2c(F)c(F)cc(F)c2F)cc1`, the cell count in assay [1] stood at 611. The inhibition is -0.8% (inactive) in assay [1], -50.1% (inactive) in assay [3], 8.32% (inactive) in assay [7] and 8.92% (inactive) in assay [8]. For the same compound, the inhibition of aggregation in assay [2] was 27.2% (inactive). For the same compound, the figures for the nuclei count in assay [2] and in assay [3] were 102% and 107%, respectively. In addition, in assay [4], the fluorescence slope was -0.453 (inactive). Besides, in assay [5], the NADPH fluorescence slope was -1.9e-05 (inactive). In assay [6], the slope is 0.00642 (inactive).
